PubChem BioAssay (EPA / NIEHS)
Several values for one entry are separate records, joined by “and”; a condition that tells them apart may be missing. Equal entries are not always repeated. Inconclusive results are not listed. Activity calls are given as the source filed them. The calls were made as follows, unless noted: active = hit-call score of the fitted dose curve at least 0.9, where 1 is the maximum; inactive = score below 0.9.

Key:
[1] = CCTE_Shafer_MEA_acute_burst_duration_mean: CCTE's Neural Acute Assay for Mean Burst Duration, Shafer Lab (AID 2284014);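 also: hits are decreases in mean burst duration relative to DMSO controls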
Summary of the method: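 Rat primary cortical neurons on 48-well MEA, treated at DIV 13 or 15 with 0.03-40 uM in at least 3 wells. Value is percent change in mean burst duration, comparing 40 min recordings at 37 C before and during exposure.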

[2] = CCTE_Shafer_MEA_acute_per_burst_spike_number_mean: CCTE's Neural Acute Assay for Average Number of Spikes Per Burst, Shafer Lab (AID 2284015);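 also: hits are decreases in mean spikes per burst versus baseline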
Summary of the method: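 Rat primary cortical neurons on 48-well MEAs (DIV 13 or 15) were treated with 0.03-40 uM compound at 37 C. Mean spikes per burst over 40 min were recorded before and after exposure and expressed as percent change from baseline, relative to DMSO.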

[3] = CCTE_Shafer_MEA_acute_interburst_interval_mean: CCTE's Neural Acute Assay for Mean Interburst Interval, Shafer Lab (AID 2284016);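 also: percent change of mean interburst interval versus each well's own pre-dose baseline; curves fitted for decrease in interburst interval relative to DMSO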
Summary of the method: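 Rat primary cortical neurons on 48-well MEAs at DIV 13 or 15 were exposed acutely to 0.03-40 uM. Spikes detected at 8x rms noise, 37 C. Mean interburst interval from 40 min recordings expressed as percent change from 40 min pre-treatment baseline.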

[4] = CCTE_Shafer_MEA_acute_burst_percentage_mean: CCTE's Neural Acute Assay for Percentage of Spikes in a Burst, Shafer Lab (AID 2284017);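 as to AC50: curve fitted for loss of signal so potency reflects decreased burst percentage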
Summary of the method: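 Primary rat cortical neurons on 48-well MEA plates, treated on DIV 13 or 15 at 0.03-40 uM. Spikes detected at 8x rms noise at 37C; percent change from 40-min baseline to 40-min post-dose recording, fitted versus DMSO.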

[5] = CCTE_Shafer_MEA_acute_burst_percentage_std: CCTE's Neural Acute Assay for Standard Deviation of Burst Percentage, Shafer Lab (AID 2284018);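 also: fitted in the negative direction so actives lower burst percentage SD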
Summary of the method: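 Rat primary cortical neurons on 48-well MEAs, DIV 13 or 15, 37 C. 40-min baseline then 40-min recording with compound (0.03-40 uM); well-level SD of per-electrode burst spike percentage, expressed as percent change from baseline.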

[6] = CCTE_Shafer_MEA_acute_per_network_burst_spike_number_mean: CCTE's Neural Acute Assay for Average Number of Spikes in a Network Burst, Shafer Lab (AID 2284019);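 as to AC50: curve fitted for loss of signal so actives reduce spikes per network burst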
Summary of the method: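 Rat primary cortical neurons on 48-well MEA at DIV 13 or 15, 37 C; compounds 0.03-40 uM, at least three wells each. 40-min baseline then 40-min exposure recording; percent change in mean spikes per network burst.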

[7] = CCTE_Shafer_MEA_acute_per_network_burst_electrodes_number_mean: CCTE's Neural Acute Assay for Mean Number of Electrodes in a Network Burst, Shafer Lab (AID 2284021);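 also: curves fitted for decreases only so hits reduce electrodes per burst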
Summary of the method: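 Cultures of rat cortex neurons were exposed on DIV 13 or 15 to compounds at 0.03-40 uM in at least three wells each. Activity over 40 min before and 40 min after exposure at 37 C gave the percent change in electrodes per network burst.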

[8] = CCTE_Shafer_MEA_acute_network_burst_percentage: CCTE's Neural Acute Assay for Percentage of Network Bursts, Shafer Lab (AID 2284022);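 also: curves fitted for loss so actives lower network burst percentage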
Summary of the method: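 Cortical neurons from rat were grown over microelectrode arrays and used on day 13 or 15 in vitro. Wells with at least 10 active electrodes received test chemical at 0.03-40 uM. Activity during 40 min of exposure was compared with the preceding 40-min baseline.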

[9] = CCTE_Shafer_MEA_acute_cross_correlation_area: CCTE's Neural Acute Assay for Area of Cross Correlation, Shafer Lab (AID 2284024);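 also: area under pooled inter-electrode spike cross-correlation near zero lag as percent change from own baseline; curves fitted for loss of cross-correlation area so actives lower synchrony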
Summary of the method: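 Acute exposure of mature rat cortical networks (day 13 or 15 post-plating) to 0.03-40 uM compound. Spontaneous spiking on MEA, 40 min pre- and post-dose at 37 C.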

[10] = CCTE_Shafer_MEA_acute_cross_correlation_HWHM: CCTE's Neural Acute Assay for Cross Correlation at Half Width at Half Maximum, Shafer Lab (AID 2284026);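 also: percent change per well from pre-dose baseline in spike cross-correlogram half width; hits are a decrease in cross-correlogram half width relative to DMSO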
Summary of the method: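 Primary cortex (rat), MEA, DIV 13/15; compound 0.03-40 uM; 40 min pre + 40 min post at 37 C; spike threshold 8x rms; wells need ≥10 active electrodes; endpoint = % change in cross-correlogram HWHM vs baseline, DMSO negative control.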

[11] = CCTE_Shafer_MEA_acute_synchrony_index: CCTE's Neural Acute Assay for Synchrony, Shafer Lab (AID 2284027);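 also: fitted for loss of signal so actives lower synchrony relative to DMSO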
Summary of the method: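 Readout is percent change in the unitless network synchrony index (0 low, 1 high) between a 40-min baseline and a 40-min recording in compound. Cultures were primary rat cortical neurons on MEAs, treated at 0.03-40 uM on DIV 13 or 15.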

[12] = biological target: Estrogen receptor (Homo sapiens) (UniProt P03372); experiment: CCTE_Deisenroth_AIME_384WELL_LUC_Active: CCTE's 384-well Estrogen Receptor Transactivation Assay with AIME metabolic competence (ERTA luciferase; metabolism positive), Deisenroth Lab (AID 2284030; active = hit-call score of the fitted dose curve at least 0.9, where 1 is the maximum)
Summary of the method: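 In this metabolism-positive format, a 2-hour exposure to alginate-immobilized rat S9 precedes a 24 hour luciferase transactivation readout in VM7Luc4E2 cells. Dosing spans 10 concentrations from 0.002 to 200 uM.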

[13] = CCTE_Deisenroth_AIME_384WELL_CTox_Active: Cytotoxicity Assessment (CTOX) in CCTE's 384-well Estrogen Receptor Transactivation Assay with AIME metabolic competence (metabolism positive), Deisenroth Lab (AID 2284037; active = hit-call score of the fitted dose curve at least 0.9, where 1 is the maximum;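 also: chemicals first conditioned 2 h by alginate-bound induced rat liver S9 before cells; activity means signal loss indicating cell death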)
Summary of the method: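 Chemicals pre-incubated 2 hours with alginate-immobilised phenobarbital/beta-naphthoflavone-induced male Sprague Dawley rat liver S9, then conditioned medium applied 24 hour to VM7Luc4E2 cells. Viability by fluorogenic protease substrate; 10-point series 0.002 - 200 uM.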

[14] = biological target: Estrogen receptor (Homo sapiens) (UniProt P03372); experiment: CCTE_Deisenroth_AIME_384WELL_LUC_Inactive: CCTE's 384-well Estrogen Receptor Transactivation Assay without AIME metabolic competence (ERTA luciferase; metabolism negative), Deisenroth Lab (AID 2284038; active = hit-call score of the fitted dose curve at least 0.9, where 1 is the maximum;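 also: VM7Luc4E2 breast cells given medium preincubated 2 h with S9-free microspheres; hits raise estrogen receptor luciferase signal so potencies reflect agonists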)
Summary of the method: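 Metabolism-negative mode: chemicals (10-point, 0.002–200 uM) held 2 h with alginate-water microspheres, then conditioned medium applied to VM7Luc4E2 cells for 24 h. Luciferase induction referenced to 17beta-estradiol.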

[15] = CCTE_Shafer_MEA_dev_firing_rate_mean: CCTE's Neural Network Formation Assay for Mean Firing Rate, Shafer Lab (AID 2284031);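 also: AUC of well mean spike rate recorded on DIV 5 7 9 and 12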;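 as to AC50: curve fitted for loss of firing so AC50 reflects decreased mean firing rate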
Summary of the method: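 Rat primary cortical neurons were seeded on multielectrode arrays and treated from plating through day 12, with redosing at each feed. Spontaneous spiking was recorded four times; mean firing rate AUC was fitted downward against DMSO.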

[16] = CCTE_Shafer_MEA_dev_per_burst_spike_percent: CCTE's Neural Network Formation Assay for Percent of Spikes in a Burst, Shafer Lab (AID 2284032);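 as to AC50: fitted as a decrease in burst spike percentage below DMSO baseline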
Summary of the method: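 Rat primary cortical neurons on 16-electrode MEA wells, dosed from plating day 0 for 12 days with renewal on DIV 5 and 9; spikes-in-bursts percentage averaged over bursting electrodes, collapsed as AUC across days 5, 7, 9, 12; loss direction versus DMSO.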

Measured: AC50

Estrogen receptor (Homo sapiens), sequence (P03372 whole entry, looked up): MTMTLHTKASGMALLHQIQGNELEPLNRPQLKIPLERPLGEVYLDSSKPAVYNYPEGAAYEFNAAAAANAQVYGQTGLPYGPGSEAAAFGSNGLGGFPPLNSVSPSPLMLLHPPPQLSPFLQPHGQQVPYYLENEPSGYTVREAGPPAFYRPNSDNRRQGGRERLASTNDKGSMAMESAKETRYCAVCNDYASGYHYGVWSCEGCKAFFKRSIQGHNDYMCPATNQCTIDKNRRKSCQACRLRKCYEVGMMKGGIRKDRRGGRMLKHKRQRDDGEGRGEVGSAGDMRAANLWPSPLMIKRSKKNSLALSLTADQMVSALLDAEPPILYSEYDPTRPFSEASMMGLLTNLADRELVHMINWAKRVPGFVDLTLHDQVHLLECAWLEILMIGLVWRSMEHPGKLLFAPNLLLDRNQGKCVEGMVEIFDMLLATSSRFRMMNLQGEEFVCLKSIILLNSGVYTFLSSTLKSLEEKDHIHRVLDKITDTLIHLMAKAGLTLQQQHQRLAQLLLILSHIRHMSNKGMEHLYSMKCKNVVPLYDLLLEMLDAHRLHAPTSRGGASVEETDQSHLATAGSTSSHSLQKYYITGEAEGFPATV

CC(C)C(=O)OCC(C)(C)C(OC(=O)C(C)C)C(C)C (stereo not drawn)
not listed: [12] | [13] | [14] | [15] | [16]
inactive: all other assays above

O=C(N[C@H]1CN2CCC1CC2)c1cc2ccoc2cn1
not listed: [15] | [16]
inactive: all other assays above

COS(=O)(=O)OC
not listed: [15] | [16]
inactive: all other assays above

CCC(C)(c1ccc(O)cc1)c1ccc(O)cc1
active: [8] 3.31 µM | [12] 0.927 µM | [13] 164 µM | [14] 0.206 µM
inactive: all other assays above

CC#Cc1cc(C)nc(Nc2ccccc2)n1
inactive: [1] | [9]
active: [2] 7.84 µM | [3] 4.15 µM | [4] 6.86 µM | [5] 4.1 µM | [6] 2.62 µM | [7] 2.57 µM | [8] 31 µM | [10] 5.98 µM | [11] 6.46 µM

CO/C=C(/C(=O)OC)c1ccccc1COc1cccc(C(F)(F)F)n1
active: [3] 5 µM | [4] 5.12 µM | [8] 5 µM | [9] 0.313 µM | [10] 5.05 µM | [11] 5.76 µM | [15] 272 nM and 453 nM | [16] 822 nM and 381 nM
inactive: [1] | [2] | [5] | [6] | [7]

CCCCCCCCCC[N+](C)(C)CCCCCCCCCC
active: [2] 9.61 µM | [4] 8.11 µM | [5] 20 µM | [6] 9.23 µM | [7] 12.5 µM | [8] 29.4 µM | [10] 1.63 µM | [11] 14.4 µM
inactive: [1] | [3] | [9]

ClC1=C(Cl)[C@]2(Cl)[C@@H]3[C@@H](Cl)[C@H]4O[C@H]4[C@@H]3C1(Cl)C2(Cl)Cl
inactive: [1] | [2] | [3] | [5] | [15]
active: [4] 0.0303 µM | [6] 0.0709 µM | [7] 0.0956 µM | [8] 0.0884 µM | [9] 0.118 µM | [10] 0.458 µM | [11] 0.0952 µM | [16] 25.3 µM
